# Results as given in PubChem BioAssay AID1531 (NMMLSC, 2009).
# About 3,300 (1.1%) of roughly 290,000 compounds were called active. The sample holds actives, similar compounds and a random draw of the others, so the mix is not that of the screen. Values without a mark were called inactive. Rule as the data show it: active = binding response below about 67% or above about 130%; inconclusive = no clear call, values can overlap the other calls; inactive = in between.
# Molecular target: Mitogen-activated protein kinase kinase kinase 2 (Homo sapiens) (UniProt Q9Y2U5)
# Experiment: wildtype MEKK2 PB1-MEK5 interaction, increase or decrease – biochemical, multiplex bead flow cytometry, Alexa488-MEK5, primary screen (AID 1531)
# Conditions: Alexa488-MEK5 binding to MEKK2 WT, at 10 µM, actives lie on both sides
row,Structure (SMILES),binding response (% of control)
1,CCCN1CCN(C(=O)CCCNC(=O)c2ccc(Cl)cc2)CC1,100%
2,Cc1c(C(=O)NC2CCCCC2)oc2ccccc12,108%
3,COC(=O)c1c(C)cc(O)c(C)c1O,104%
4,COC(=O)c1[nH]c2ccc(Br)cc2c1NC(=O)Oc1ccccc1,103%
5,Cc1cccc(CN2CCC(CNC(=O)Nc3ccc(F)c(Cl)c3)CC2)c1,139% (active)
6,CCOC(=O)c1c(NC(=O)c2ccc(S(=O)(=O)N(C)CC3CCCO3)cc2)sc2c1CC(C)(C)NC2(C)C (stereo not drawn),134% (active)
7,CN1C(=O)/C(=C\c2ccc(-c3ccccc3)o2)SC1=S,14% [inhibitor] (active)
8,CCCc1cc(=S)n2c([nH]c3ccccc32)c1C#N,-3% [inhibitor] (active)
9,N#CCc1c(C#N)c(N)nc(N2CCCC2)c1C#N,107%
10,Cc1cc(C)cc(N(CC(=O)N2CC=C(c3ccccc3)CC2)S(=O)(=O)c2c(C)noc2C)c1,112%
11,COc1ccc(CCOC(=O)CNC(=O)c2ccc(Cl)cc2Cl)cc1,86%
12,C=Cn1cc[n+](CC(=O)c2ccc(OC)c(OC)c2)c1,96%
13,Cc1ccccc1C(OCC(O)CN1CCCCC1CCO)c1ccccc1 (stereo not drawn),121%
14,COC(=O)c1cc(NC(=O)c2ccco2)ccc1N1CCOCC1,99%
15,CCCc1nnc(SCC(=O)N2C(C)CCCC2C)n1CC (stereo not drawn),812% (active)
16,O=C(CN1C(=O)S/C(=C\c2ccccc2Cl)C1=O)NC1C=CS(=O)(=O)C1 (stereo not drawn),101%
17,COC(=O)C(C)n1cnc2c(nnn2-c2ccc(F)cc2)c1=O (stereo not drawn),94%
18,Cc1cccc(-c2ncc(CN3CCC(CO)(CCCc4ccccc4)CC3)cn2)c1,163% (active)
19,COc1ccc(Cl)cc1NC(=O)NCC1CCN(Cc2ccccc2F)CC1,118%
20,COC(=O)c1c(NC(=O)CCCC(=O)O)sc2c1CCCCC2,98%
21,O=C(Nc1ccc(Cl)cc1)OCc1cc(-c2ccccc2)on1,112%
22,O=C(NCc1ccncc1)NC12CC3CC(CC(C3)C1)C2,87%
23,Cc1cccc(N(C(=O)c2sc(C)nc2C)C(C(=O)NCC2CCCO2)c2ccccc2)c1 (stereo not drawn),106%
24,CCOC(=O)c1ccc(Nc2cc3ccccc3c(=O)[nH]2)cc1,99%

row,Structure (SMILES),binding response (% of control)
1,COC(=O)C1(C)CC1(c1ccccc1)c1ccccc1 (stereo not drawn),104%
2,CCc1nn(CC(=O)N2CCN(CC)CC2)c(=O)c2cccn12,95%
3,C#CCOCCOCCOCCNc1nc(N2CCN(C(=O)[C@H](CCCCN)n3cc([C@@H](N)C(C)CC)nn3)CC2)nc(N2CCN(C(=O)[C@H](Cc3ccc(O)cc3)n3cc([C@@H](N)C(C)CC)nn3)CC2)n1 (stereo partly drawn),211% (active)
4,CNC(C)C#Cc1ccc2sc3cc(OC)c(OC)cc3c(=O)c2c1 (stereo not drawn),136% (active)
5,COC(C[C@@H](O)C[C@@H](O)[C@H](C)OCc1ccccc1)OC,97%
6,Cc1cc(C)cc(C(=O)NCCN2CCOCC2)c1,109%
7,C=C(C)COc1ccc(-c2ncncc2-c2ccc(OC)cc2)c(O)c1,100%
8,Cc1ccc(-c2csc(NCCc3nc4cc(Cl)c(Cl)cc4n3CCOCCO)n2)cc1,105%
9,CC1=NN(Cc2ccccc2)C(=O)/C1=C/c1ccc(N(C)C)cc1,109%
10,COc1ccc(S(=O)(=O)NC(C)C(=O)NCc2ccncc2)cc1Cl (stereo not drawn),98%
11,OC(CNCc1ccc2c(c1)OCO2)COc1ccccc1 (stereo not drawn),93%
12,O=C(Nc1ccc(C(=O)N2CCCCC2)cc1)c1cccc([N+](=O)[O-])c1,100%
13,Cc1ccc(-n2ncc(C(=O)NC3CC3)c2C2CCN(C(=O)OC(C)(C)C)CC2)c(C)c1,96%
14,CCN1CCN(CCCCOc2ccccc2F)CC1,98%
15,O=C(CN1CCN(c2ccccn2)CC1)N1CCc2ccccc21,3% (active)
16,CC1(C)c2[nH]c3ccccc3c2C[C@H]2C(=O)N(N)CC(=O)N21,110%
17,c1ccc(CN2CCC(N=C3NN=C(c4ccc5c(c4)OCCO5)CS3)CC2)cc1,154% (active)
18,O=C1NCC(=O)N(Cc2ccccc2)/C1=C/c1ccccc1,-4% [inhibitor] (active)
19,CCOCCCn1c(SCC(=O)Nc2cc(OC)ccc2OC)nc2ccccc2c1=O,105%
20,O=C(CSc1nc2nccnc2c(=O)n1Cc1cccs1)Nc1ccccc1F,90%
21,O=C(N/N=C\c1cc2c(cc1Cl)OCO2)c1ccc(Br)s1,103%
22,Cc1nc(-c2ccccc2)sc1C1(C)CC(c2cccnc2)=NO1 (stereo not drawn),101%
23,N#CCSc1nc(-c2ccccc2)nc2ccc(F)cc12,100%
24,COc1ccc(C2=NN(C(=O)c3ccccc3C(=O)O)C(c3ccccc3O)C2)cc1 (stereo not drawn),100%

row,Structure (SMILES),binding response (% of control)
1,CN(C)CCN(C(=O)C1=COCCO1)c1nc2ccc(Cl)cc2s1,111%
2,COc1ccc(CCNC(=O)C2CCCN(S(=O)(=O)c3ccc(OC)cc3)C2)cc1 (stereo not drawn),94%
3,CC(=O)[C@@]12O[C@@H]1C[C@H]1[C@@H]3CC[C@H]4C[C@@H](O)CC[C@]4(C)[C@H]3CC[C@@]12C,107%
4,COc1ccc(OCC(=O)NNC(=O)c2cccc(C)c2)cc1,93%
5,O=C(Nc1ccc2c(c1)OCO2)c1sc2cc(Cl)ccc2c1Cl,19% (active)
6,CS(=O)(=O)Nc1cccc(C2=NN(C(=O)c3cccc(F)c3)C(c3cccs3)C2)c1 (stereo not drawn),102%
7,Cc1ccc(CC2CC(=O)N(c3cc(C)ccc3C)C2=O)cc1 (stereo not drawn),101%
8,COc1ccc(CNC(=O)C2CCN(S(=O)(=O)N3CCOCC3)CC2)cc1,100%
9,CCN(CC)CCC(c1ccc2c(c1)OCO2)c1c(OC)cc(OC)c2c(-c3ccccc3)cc(=O)oc12 (stereo not drawn),137% (active)
10,Cc1c(CCOC(=O)c2cc([N+](=O)[O-])ccc2Cl)sc[n+]1CCCCS(=O)(=O)[O-],97%
11,COc1cccc(OCC(=O)NNC(=O)c2cnccn2)c1,2% [inhibitor] (active)
12,O=C(OCC1O[C@@H](OC(=O)c2cc(O)c(O)c(O)c2)[C@@H](OC(=O)c2cc(O)c(O)c(O)c2)[C@@H](OC(=O)c2cc(O)c(O)c(O)c2)[C@@H]1OC(=O)c1cc(O)c(O)c(O)c1)c1cc(O)c(O)c(O)c1 (stereo partly drawn),62% [inhibitor] (active)
13,OC(COc1cccc2ccccc12)CN1CCN(c2ccccn2)CC1 (stereo not drawn),105%
14,Cc1ccc2c(c1)N(CC(=O)N1CCC(C)CC1)C(=O)c1cccnc1O2,103%
15,Cc1cccc(OCC(O)CN2CCN(CCN3C(=O)c4cccc5cccc(c45)C3=O)CC2)c1C (stereo not drawn),146% (active)
16,O=C(CC1SCCNC1=O)Nc1ccc(Cl)cc1 (stereo not drawn),87%
17,O=C(CSc1ccc(-c2ccc(Br)cc2)nn1)NCC1CCCO1 (stereo not drawn),107%
18,CCN(CC)CCOc1ccc2c(c1)C(=NNC(=O)c1ccccn1)c1cc(OCCN(CC)CC)ccc1-2,191% (active)
19,CC(NS(=O)(=O)c1ccc(Cl)cc1)C(=O)Nc1ccc2c(c1)OCCO2 (stereo not drawn),97%
20,CC(C)c1nc2cc(C(=O)NC(C)c3cnn(C)c3)ccc2o1 (stereo not drawn),104%
21,Cc1ccc(S(=O)(=O)N(C)CC(=O)NCCc2c[nH]c3ccccc23)cc1,107%
22,COc1ccccc1CNS(=O)(=O)c1c(C)[nH]c(C)c1C(=O)N1CCCCC1,101%
23,COC(=O)c1ccc(C(=O)OC)c(NC(=S)N2CCN(c3ccc(F)cc3)CC2)c1,98%
24,CCS(=O)(=O)C1=NSC2=NC(=O)/C(=C\c3cc(C)n(-c4cccc(OC)c4)c3C)C(=N)N21,98%

row,Structure (SMILES),binding response (% of control)
1,O=C(NC1CCN(Cc2ccccc2)CC1)c1c(F)cccc1F,113%
2,COc1ccc(C2CC(=O)Nc3cc(C)c(C)cc32)c(OC)c1OC (stereo not drawn),-2% [inhibitor] (active)
3,COc1ccc(CNC(=O)[C@@H]2CC=C[C@@H]3CCN(C4CC4)C(=O)[C@@H]32)cc1,98%
4,CCOc1ccccc1-c1cc(C(=O)N/N=C(\C)c2cccnc2)c2ccccc2n1,92%
5,CN(C)Cc1c(O)ccc2c(=O)c(-c3ccccc3Cl)coc12,112%
6,O=C(O)c1cc(S(=O)(=O)N(Cc2ccccc2)c2cccc(C(F)(F)F)c2)ccc1Cl,108%
7,CCCOc1ccc(Cc2c(O)nc(N)[nH]c2=O)cc1C,105%
8,CC(Sc1nnc(-c2ccccc2F)n1C1CC1)C(N)=O (stereo not drawn),104%
9,CC1(C)CC[C@]2(C(=O)O)CC[C@]3(C)C(=CCC4[C@@]5(C)CC[C@H](O)C(C)(C)C5[C@H](O)C[C@]43C)[C@@H]2C1 (stereo partly drawn),100%
10,O=C(Nc1cccc(Cl)c1)c1cc(S(=O)(=O)N2CCCCC2)c[nH]1,100%
11,O=C(C1CCC(=O)N(C2CC2)C1)N1CCN(c2ccc(Cl)cc2)CC1 (stereo not drawn),104%
12,COc1ccc(N2CCN(C(=O)[C@@H](NC(=O)c3cc(OC)cc(OC)c3)C(C)C)CC2)cc1,108%
13,CCCc1nn(C)c2c(=O)[nH]c(-c3cc(S(N)(=O)=O)ccc3OCC)nc12,105%
14,C=CCOC(=O)C1=C[C@H](c2ccc(Br)cc2)C[C@H](OCCCCO)O1,95%
15,Cn1cc(CCC(=O)NC2CC2)c2ccccc21,96%
16,COc1ccc(-n2nnnc2SCC(=O)Nc2ccccc2)cc1,104%
17,Cc1ccc(-n2ncc3c2CC(C)(C)CC3NC(=O)Cc2c(C)noc2C)cc1 (stereo not drawn),100%
18,O=C(CCl)NNc1nc(-c2ccccc2)c2cc(Cl)ccc2n1,102%
19,COc1cccc(CNC(=O)Cc2csc(Nc3nc(=S)[nH]c4ccccc34)n2)c1,90%
20,COC(=O)c1c(NC(=O)COc2ccc(Cl)cc2Cl)sc2c1CC(C)(C)NC2(C)C,147% (active)
21,Cc1cc2cc(CNC(=O)c3ccc(S(=O)(=O)N4CCOCC4)cc3)ccc2[nH]1,97%
